Data taken from the antibiotic and cytotoxicity screens of Wong et al. (2023).
The campaign covered roughly 39,000 compounds. About 3,300 (8.5%) were called active. This excerpt belongs to a sample that is enriched for actives.

tested on: HepG2; assay: cytotoxicity call (relative viability < 0.9); conditions: 10 µM

Row | SMILES | cytotoxicity call
1 | C[C@@H]1CN([C@H](C)CO)C(=O)Cc2cc(NS(=O)(=O)c3ccc(F)cc3)ccc2O[C@@H]1CN(C)Cc1ccc(Oc2ccccc2)cc1 | active
2 | C[C@H](CO)N1C[C@H](C)[C@@H](CN(C)Cc2ccc(-c3ccccc3)cc2)OCc2ccccc2-c2c(n(C)c3ccccc23)C1=O | inactive
3 | C[C@H](CO)N1C[C@H](C)[C@H](CN(C)S(=O)(=O)c2cccs2)Oc2ncc(C#Cc3ccccc3)cc2C1=O | inactive
4 | CN(C)c1nc2ncnc(N)c2[nH]1 | inactive
5 | C[C@@H]1CCCCO[C@@H](CN(C)C(=O)Nc2ccc(F)cc2)[C@@H](C)CN([C@H](C)CO)C(=O)c2cc(NC(=O)Cc3ccccc3)ccc2O1 | inactive
6 | Cc1ccc(S(=O)(=O)Nc2ccc3c(c2)C(=O)N([C@H](C)CO)C[C@@H](C)[C@@H](CN(C)C(=O)Nc2ccc4c(c2)OCO4)OCCCC[C@H](C)O3)cc1 | inactive
7 | Clc1ccc2nc(Cl)cc(-c3ccccc3)c2c1 | inactive
8 | COCCC(=O)N1C[C@H]2CN(c3cnn(C)c3)C(=O)[C@@H]2C1 | inactive
9 | C[C@H]1CN([C@@H](C)CO)C(=O)c2cc(NS(=O)(=O)c3cccs3)ccc2O[C@H]1CN(C)S(=O)(=O)c1cccs1 | inactive
10 | C[C@@H]1CN([C@@H](C)CO)C(=O)c2cccc(NC(=O)C3CCCCC3)c2O[C@H]1CN(C)Cc1ccc(C(=O)Nc2ccccc2N)cc1 | inactive
11 | COc1ccc(CN(C)C[C@H]2OCCCC[C@H](C)Oc3ccc(NC(=O)Nc4ccc(OC)cc4)cc3C(=O)N([C@H](C)CO)C[C@@H]2C)cc1 | active
12 | C[C@@H]1CN([C@@H](C)CO)C(=O)Cc2cc(NC(=O)Nc3ccc4c(c3)OCO4)ccc2O[C@@H]1CN(C)Cc1ccc(Oc2ccccc2)cc1 | active
13 | C[C@H]1CN([C@@H](C)CO)C(=O)Cc2cc(NS(=O)(=O)c3ccc(Cl)cc3)ccc2O[C@@H]1CN(C)Cc1ccc(Oc2ccccc2)cc1 | active
14 | COc1ccc2c3c([nH]c2c1)[C@@H](CO)N(C[C@]13CCN(CC1)C(=O)Nc1ccc(cc1)F)C(=O)c1ccc(cc1)F | inactive
15 | C[C@H](CO)N1C[C@H](C)[C@@H](CN(C)C(=O)Nc2cccc3ccccc23)Oc2ccc(NC(=O)C3CCCCC3)cc2C1=O | inactive
16 | C[C@@H]1CN([C@@H](C)CO)C(=O)c2cc(NC(=O)C3CCCCC3)ccc2O[C@@H]1CN(C)Cc1ccc(Oc2ccccc2)cc1 | inactive
17 | COc1ccc([Si](C)(C)[C@@H]2[C@@H](CCO)O[C@]3(C(=O)N(Cc4ccccc4)c4ccc(N5CCCCC5=O)cc43)[C@H]2C)cc1 | inactive
18 | C[C@@H]1CN([C@H](C)CO)C(=O)c2cc(NS(C)(=O)=O)ccc2O[C@@H]1CN(C)C(=O)Nc1ccc2c(c1)OCO2 | inactive
19 | CN1CCN(C(=O)C[C@@H]2CC[C@@H]3[C@H](COC[C@H](O)CN3S(=O)(=O)c3cccc(Cl)c3)O2)CC1 | inactive
20 | C[C@H]1CN([C@@H](C)CO)C(=O)c2cc(NC(=O)Nc3ccc4c(c3)OCO4)ccc2O[C@@H]1CN(C)Cc1ccc(C(F)(F)F)cc1 | inactive
21 | CCOc1ccc(-n2c([C@@H](C)N(Cc3cccnc3)C(=O)Cc3ccc(OC(F)(F)F)cc3)nc3ncccc3c2=O)cc1 | inactive
22 | C[C@@H]1CN([C@@H](C)CO)C(=O)Cc2cc(NC(=O)Nc3ccc(C(F)(F)F)cc3)ccc2O[C@@H]1CN(C)Cc1ccc(Cl)c(Cl)c1 | active
23 | O=C(C[C@@H]1C[C@H]2c3cc(NS(=O)(=O)c4ccc(F)cc4)ccc3O[C@H]2[C@H](CO)O1)NCc1cccc(F)c1 | inactive

Row | SMILES | cytotoxicity call
24 | C[C@@H]1CN([C@@H](C)CO)C(=O)c2cc(NC(=O)Cc3cn(C)c4ccccc34)ccc2O[C@H]1CN(C)Cc1ccc(Oc2ccccc2)cc1 | inactive
25 | Cc1ccc(-c2cnc3c(c2)C(=O)N([C@@H](C)CO)C[C@H](C)[C@H](CN(C)C(=O)Cc2ccncc2)O3)cc1 | inactive
26 | C[C@@H]1CCCCO[C@@H](CN(C)C(=O)c2ccccc2)[C@H](C)CN([C@@H](C)CO)C(=O)c2cc(NC(=O)Cc3ccccc3)ccc2O1 | inactive
27 | C[C@@H]1CN([C@@H](C)CO)C(=O)c2cc(NC(=O)Nc3ccccc3)ccc2O[C@@H](C)C/C=C\CO[C@H]1CN(C)S(=O)(=O)c1ccc(F)cc1 | inactive
28 | C[C@@H]1CN([C@@H](C)CO)C(=O)Cc2cc(NC(=O)CCC(F)(F)F)ccc2O[C@H]1CN(C)Cc1ccc(C(=O)Nc2ccccc2N)cc1 | inactive
29 | COc1cccc(OC)c1C(=O)O[C@H]1[C@@H]2OC(=O)[C@@H](Cc3ccc4ccccc4c3)C/C=C/C[C@H](Cc3ccc4ccccc4c3)C(=O)O[C@H]2[C@@H](OC)O[C@@H]1CO | inactive
30 | COc1ccc(C#Cc2cccc(-c3nc(C(=O)N4CCN(Cc5ccccc5)CC4)cc4c3[C@@H](CCO)N(S(=O)C(C)(C)C)C4)c2)cc1OC (stereo partly drawn) | inactive
31 | O=C(C[C@@H]1CC[C@H]2[C@@H](COC[C@@H](O)CN2C(=O)Nc2ccc(Cl)cc2)O1)NCCc1ccncc1 | inactive
32 | C=c1ccccc1=C1NN=C(CN2CCCC2)O1 | inactive
33 | C[C@@H]1CN([C@@H](C)CO)C(=O)c2cccc(NS(C)(=O)=O)c2O[C@H]1CN(C)C(=O)Nc1ccccc1 | inactive
34 | COc1ccc(NC(=O)Nc2ccc3c(c2)C(=O)N([C@@H](C)CO)C[C@H](C)[C@H](CN(C)C(=O)C2CCCCC2)OCCCC[C@@H](C)O3)cc1 | inactive
35 | CNCC(=O)O | inactive
36 | COc1ccc(NC(=O)Nc2ccc3c(c2)C(=O)N([C@@H](C)CO)C[C@@H](C)[C@H](CN(C)Cc2ccc(C(F)(F)F)cc2)OCCCC[C@@H](C)O3)cc1 | active
37 | CC(C[N+](C)(C)C)OC(N)=O.[Cl-] (stereo not drawn) | inactive
38 | C[C@@H]1CN([C@@H](C)CO)C(=O)Cc2cc(NC(=O)NC3CCCCC3)ccc2O[C@H]1CN(C)Cc1ccc(Oc2ccccc2)cc1 | inactive
39 | C[C@H]1CN([C@@H](C)CO)C(=O)Cc2cc(NC(=O)Nc3cc(Cl)cc(Cl)c3)ccc2O[C@H]1CN(C)S(=O)(=O)c1ccc(Cl)cc1 | active
40 | COCC(=O)Nc1c(I)c(C(=O)NC[C@@H](O)CO)c(I)c(C(=O)N(C)C[C@@H](O)CO)c1I | inactive
41 | CCOc1ccnc2c1c(=O)n(CC(N)=O)c(=O)n2C | inactive
42 | C[C@@H]1CCCCO[C@@H](CN(C)S(=O)(=O)c2ccccc2)[C@H](C)CN([C@@H](C)CO)C(=O)c2cc(NS(=O)(=O)c3ccc(Cl)cc3)ccc2O1 | inactive
43 | C[C@H](CO)N1C[C@H](C)[C@@H](CN(C)Cc2ccc(C(=O)Nc3ccccc3N)cc2)Oc2c(NC(=O)Nc3ccc(C(F)(F)F)cc3)cccc2C1=O | inactive
44 | CC(C)NC(=O)N(C)C[C@@H]1Oc2ccc(NC(=O)Nc3ccc4c(c3)OCO4)cc2C(=O)N([C@@H](C)CO)C[C@@H]1C | active
45 | C[C@@H]1CCCCO[C@@H](CN(C)CC2CC2)[C@H](C)CN([C@@H](C)CO)C(=O)c2cc(NC(=O)c3ccccc3)ccc2O1 | inactive
46 | C[C@@H]1CN([C@H](C)CO)C(=O)c2cc(NS(=O)(=O)c3ccc(Cl)cc3)ccc2O[C@@H](C)CCCCO[C@H]1CN(C)Cc1ccc(Cl)c(Cl)c1 | active
